Measured values taken from PubChem BioAssay (NCATS).
Inconclusive results are not listed. Unmarked numbers belong to inactive results. Calls come from the whole dose curve; as a rule, active = well fitted inhibition curve with a large enough effect; inconclusive = small, poorly fitted or top-dose-only effect; inactive = no such curve, though single readings can be large or run the other way.

assay: Primary qHTS for inhibitors of La Crosse Virus (LACV) - induced cell death in SH-SY5Y cells (AID 1508616); conditions: SH-SY5Y LACV cytopathicity rescue, ATP luminescence, 6 d; series mostly up to 4.29 µM; activity change: at the top concentration;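 note: top concentration of the series differs between compounds; 0% = infected DMSO wells and 100% = uninfected DMSO wells; higher means more rescue of cells from virus-induced death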
Source text: Assay Provider: Karin Peterson Ph.D.
National Institute of Allergy and Infection Diseases, National Institute of Health
La Crosse Virus (LACV) is a California serogroup mosquito-borne arbovirus, family Peribunyaviridae, which is an endemic pathogen in North America and can induce a rare, life-threatening neurological disease in children. LACV was first isolated in the early 1960s, from a summer "rural encephalitis" case in La Crosse, Wisconsin, USA. Since then, LACV encephalitis cases have been found in more than twenty states, with most cases in the Mississippi and Ohio River basins. The life cycle of LACV is maintained between the vector, the eastern tree-hole mosquito Aedes triseriatus, and vertebrate hosts including eastern gray squirrels (Sciurus carolinensis) and chipmunks (Tamiasstriatus grinseus). […] Most LACV infections in humans are asymptomatic or induce mild clinical symptoms of fever, headache, lethargy and vomiting. However, in some cases LACV can cause severe neuroinvasive disease, including encephalitis, meningitis, and meningoencephalitis, requiring hospitalization. To date, there is neither a licensed vaccine nor a Food and Drug Administration (FDA) approved antiviral therapy available to prevent or treat LACV encephalitis. The primary treatment for viral encephalitis is palliative care due to the lack of therapeutics. In the current study, we conducted a screen of 4,096 FDA approved and bioactive small molecules against LACV, by screening for rescue of LACV-induced cell death in SH-SY5Y cells.
LACV-induced cytopathicity assay
SEQUENCE No. (1,2, 3, etc.); […] (e.g., Cells, Incubation, Reagent, etc.); VALUE and DESCRIPTION.
1. Reagent; 2 uL; Cell solution.
3. Compounds; 23nL; Compound library
4. Reagent; 12 uL; LACV virus
6. Reagent; 24 uL; ATPLite (PerkinElmer)
7. Time; 5 min; Room temperature
8. Detection; Luminescence; View
NOTES (numbers refer to sequence above)
1. Seed 6000 SH-SY5Y cells (ATCC CRL-2266) in 2 microL/well media (DMEM/F12 10% FBS, 1x L-Glutamine, 1x Pyruvate, 1x NEAA, 1x Pen/Strep) in 384-well assay plates (tissue culture treated, white, solid bottom).
2. Incubate at 37 degrees C with 5% CO2 for 24 hr.
3. Dispense 23 nL/well compounds in DMSO via pin transfer.
4. Dispense 12 microL/well of LACV (LACV/human/1978) in media at 0.01 MOI.
5. Incubate at for 6 days at 37C 5% CO2
6. Dispense 24 microL/well of ATPLite 1step Luminescence assay system (PerkinElmer).
7. Incubate for 5 min at room temperature.
8. Read luminescence signal (Viewlux plate reader, PerkinElmer). Data was normalized with DMSO control wells containing LACV as 0%, and DMSO control wells without virus as 100%.

Row | SMILES | activity change
1 | Nc1ccn(C2CO[C@H](CO)O2)c(=O)n1 (stereo partly specified) | -4.94%
2 | CCn1c(=O)c2c(nc(C=Cc3ccc(OC)c(OC)c3)n2C)n(CC)c1=O | 16.9%
3 | Cc1ccc(-n2[nH]c(C)c(N=Nc3cccc(-c4cccc(C(=O)O)c4)c3O)c2=O)cc1C | 3.13%
4 | CN[C@H](CC(C)C)C(=O)N[C@H]1C(=O)N[C@@H](CC(N)=O)C(=O)N[C@@H]2C(=O)N[C@H]3C(=O)N[C@H](C(=O)N[C@H](C(=O)O)c4cc(O)cc(O)c4-c4cc3ccc4O)[C@H](O)c3ccc(c(Cl)c3)Oc3cc2cc(c3O[C@@H]2O[C@H](CO)[C@@H](O)[C@H](O)[C@@H]2O[C@H]2C[C@](C)(N)[C@H](O)[C@H](C)O2)Oc2ccc(cc2Cl)[C@H]1O | 22.6% [at 9.63 µM]
5 | Cc1ccccc1C(=O)Nc1ccc(C(=O)N2CCCC(O)c3cc(Cl)ccc32)c(C)c1 (stereo unspecified) | 37.1%
6 | COc1ccc2cc([S+]([O-])Cc3ncc(C)c(OC)c3C)nc2c1 | -7.51% [at 9.63 µM]
7 | O=c1[nH]c(=O)n([C@H]2C[C@@H](O)[C@@H](CO)O2)cc1C=CBr | 1.32% [at 9.63 µM]
8 | Cc1cn([C@@H]2O[C@H](CO)[C@@H](O)[C@H]2F)c(=O)[nH]c1=O | 2.55%
9 | CCCCC(=O)O[C@]1(C(=O)CO)[C@@H](C)C[C@H]2[C@@H]3CCC4=CC(=O)C=C[C@]4(C)[C@@]3(F)[C@@H](O)C[C@@]21C | 38.9%
10 | N[C@H]1CN(c2c(F)cc3c(=O)c(C(=O)O)cn(C4C[C@@H]4F)c3c2Cl)CC12CC2 (stereo partly specified) | -10.8%
11 | CC1(C)O[C@@H]2C[C@H]3[C@@H]4CCC5=CC(=O)C=C[C@]5(C)[C@@H]4[C@@H](O)C[C@]3(C)[C@]2(C(=O)CO)O1 | -5.43%
